# Assay results published in ChEMBL document CHEMBL2218924, “A broad activity screen in support of a chemogenomic map for kinase signalling research and drug discovery” (Biochem J, 2013).
# Key:
# [1] = biological target: T1, Serine/threonine-protein kinase 3 (Homo sapiens) (UniProt Q13188); conditions: at 1 µM
# T1 sequence (whole entry): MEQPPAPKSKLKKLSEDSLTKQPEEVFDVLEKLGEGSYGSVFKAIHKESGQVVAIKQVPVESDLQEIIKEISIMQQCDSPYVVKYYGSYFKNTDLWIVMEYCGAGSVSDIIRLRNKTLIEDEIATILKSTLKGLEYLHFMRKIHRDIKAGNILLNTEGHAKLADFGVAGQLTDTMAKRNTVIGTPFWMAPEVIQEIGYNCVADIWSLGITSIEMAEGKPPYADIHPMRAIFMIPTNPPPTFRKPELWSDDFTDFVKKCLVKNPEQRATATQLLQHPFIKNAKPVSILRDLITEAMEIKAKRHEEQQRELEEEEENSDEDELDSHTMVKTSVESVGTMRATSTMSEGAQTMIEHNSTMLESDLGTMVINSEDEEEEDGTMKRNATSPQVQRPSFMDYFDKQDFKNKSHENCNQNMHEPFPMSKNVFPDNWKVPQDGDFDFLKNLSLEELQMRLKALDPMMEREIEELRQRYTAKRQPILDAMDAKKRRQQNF
# [2] = biological target: T1, Serine/threonine-protein kinase 3 (Homo sapiens); conditions: at 10 µM
# [3] = biological target: Serine/threonine-protein kinase 24 (Homo sapiens) (UniProt Q9Y6E0); conditions: at 1 µM
# Serine/threonine-protein kinase 24 (Homo sapiens), sequence (Q9Y6E0 whole entry, looked up): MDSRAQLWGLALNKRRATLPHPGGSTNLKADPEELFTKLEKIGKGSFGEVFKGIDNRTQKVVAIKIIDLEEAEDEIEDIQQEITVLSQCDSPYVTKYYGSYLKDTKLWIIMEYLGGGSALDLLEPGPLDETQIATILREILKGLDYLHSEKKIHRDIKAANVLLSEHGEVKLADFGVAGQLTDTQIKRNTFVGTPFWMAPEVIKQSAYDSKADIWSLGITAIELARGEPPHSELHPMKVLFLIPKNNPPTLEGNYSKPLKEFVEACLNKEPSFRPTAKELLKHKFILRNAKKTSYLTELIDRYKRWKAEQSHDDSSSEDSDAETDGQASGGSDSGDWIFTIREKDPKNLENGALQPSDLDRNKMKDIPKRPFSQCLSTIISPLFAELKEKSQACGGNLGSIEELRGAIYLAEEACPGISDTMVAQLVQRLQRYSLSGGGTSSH
# [4] = biological target: Serine/threonine-protein kinase 24 (Homo sapiens) (UniProt Q9Y6E0); conditions: at 10 µM
# [5] = biological target: T2, Tyrosine-protein kinase Mer (Homo sapiens) (UniProt Q12866); conditions: at 1 µM
# T2 sequence (whole entry): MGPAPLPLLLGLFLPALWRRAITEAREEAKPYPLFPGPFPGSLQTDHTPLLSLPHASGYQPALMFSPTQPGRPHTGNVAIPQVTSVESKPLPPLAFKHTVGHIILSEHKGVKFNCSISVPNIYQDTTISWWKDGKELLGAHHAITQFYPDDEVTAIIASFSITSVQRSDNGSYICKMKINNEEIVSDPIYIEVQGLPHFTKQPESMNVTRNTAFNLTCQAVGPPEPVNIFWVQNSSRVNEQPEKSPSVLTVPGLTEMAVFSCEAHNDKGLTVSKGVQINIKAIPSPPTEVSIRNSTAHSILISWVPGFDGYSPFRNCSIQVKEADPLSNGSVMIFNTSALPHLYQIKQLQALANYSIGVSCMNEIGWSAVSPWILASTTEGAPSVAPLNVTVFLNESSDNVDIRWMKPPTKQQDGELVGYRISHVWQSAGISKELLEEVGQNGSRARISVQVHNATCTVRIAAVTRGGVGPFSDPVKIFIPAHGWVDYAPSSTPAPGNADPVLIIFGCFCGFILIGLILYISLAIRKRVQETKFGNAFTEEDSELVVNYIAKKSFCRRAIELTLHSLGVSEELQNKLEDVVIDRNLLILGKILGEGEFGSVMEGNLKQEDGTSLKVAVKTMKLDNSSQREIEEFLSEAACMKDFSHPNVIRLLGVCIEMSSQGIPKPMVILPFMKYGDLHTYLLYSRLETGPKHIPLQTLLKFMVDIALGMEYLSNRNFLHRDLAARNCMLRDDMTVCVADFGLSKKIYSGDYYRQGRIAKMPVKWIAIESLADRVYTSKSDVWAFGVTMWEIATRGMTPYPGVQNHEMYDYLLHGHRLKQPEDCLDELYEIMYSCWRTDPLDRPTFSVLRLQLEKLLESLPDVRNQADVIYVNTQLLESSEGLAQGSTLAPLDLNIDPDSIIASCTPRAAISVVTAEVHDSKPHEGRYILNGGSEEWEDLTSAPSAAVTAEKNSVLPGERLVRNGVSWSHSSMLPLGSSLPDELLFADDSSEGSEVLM
# [6] = biological target: T2, Tyrosine-protein kinase Mer (Homo sapiens); conditions: at 10 µM
# [7] = biological target: Hepatocyte growth factor receptor (Homo sapiens) (UniProt P08581); conditions: at 1 µM
# Hepatocyte growth factor receptor (Homo sapiens), sequence (P08581 whole entry): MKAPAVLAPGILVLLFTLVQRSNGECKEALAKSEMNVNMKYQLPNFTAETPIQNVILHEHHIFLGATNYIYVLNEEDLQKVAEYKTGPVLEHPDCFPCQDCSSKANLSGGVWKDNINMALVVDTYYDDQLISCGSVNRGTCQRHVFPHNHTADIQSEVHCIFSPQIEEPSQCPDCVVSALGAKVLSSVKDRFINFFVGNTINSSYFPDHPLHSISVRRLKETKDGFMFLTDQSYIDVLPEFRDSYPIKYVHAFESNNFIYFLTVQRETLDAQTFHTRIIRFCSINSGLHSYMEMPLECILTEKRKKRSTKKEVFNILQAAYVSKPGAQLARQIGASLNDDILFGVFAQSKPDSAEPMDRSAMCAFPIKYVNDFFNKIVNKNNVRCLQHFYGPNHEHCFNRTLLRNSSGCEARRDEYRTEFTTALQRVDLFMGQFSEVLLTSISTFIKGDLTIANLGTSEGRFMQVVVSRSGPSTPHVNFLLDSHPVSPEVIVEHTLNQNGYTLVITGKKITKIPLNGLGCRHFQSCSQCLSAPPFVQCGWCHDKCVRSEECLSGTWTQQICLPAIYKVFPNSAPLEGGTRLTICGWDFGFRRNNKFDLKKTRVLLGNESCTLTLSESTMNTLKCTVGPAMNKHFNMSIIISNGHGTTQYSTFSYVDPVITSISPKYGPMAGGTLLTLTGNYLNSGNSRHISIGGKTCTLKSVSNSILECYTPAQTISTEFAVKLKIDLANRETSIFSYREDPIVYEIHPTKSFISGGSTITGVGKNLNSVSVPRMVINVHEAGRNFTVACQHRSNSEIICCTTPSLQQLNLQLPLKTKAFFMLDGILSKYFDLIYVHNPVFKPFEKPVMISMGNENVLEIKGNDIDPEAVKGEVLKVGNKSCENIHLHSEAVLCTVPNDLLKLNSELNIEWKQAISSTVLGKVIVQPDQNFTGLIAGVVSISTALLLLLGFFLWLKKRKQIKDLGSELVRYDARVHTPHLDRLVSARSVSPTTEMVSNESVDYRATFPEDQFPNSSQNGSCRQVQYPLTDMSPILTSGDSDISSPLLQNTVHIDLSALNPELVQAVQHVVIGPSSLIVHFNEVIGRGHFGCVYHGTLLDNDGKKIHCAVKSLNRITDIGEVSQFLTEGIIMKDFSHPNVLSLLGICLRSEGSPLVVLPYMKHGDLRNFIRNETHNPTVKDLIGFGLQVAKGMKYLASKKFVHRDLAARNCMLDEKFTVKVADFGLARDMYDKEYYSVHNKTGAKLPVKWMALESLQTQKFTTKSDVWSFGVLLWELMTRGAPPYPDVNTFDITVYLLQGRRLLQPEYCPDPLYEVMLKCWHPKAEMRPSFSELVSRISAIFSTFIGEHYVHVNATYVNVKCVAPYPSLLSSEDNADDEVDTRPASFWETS
# [8] = biological target: Hepatocyte growth factor receptor (Homo sapiens) (UniProt P08581); conditions: at 10 µM
# [9] = biological target: MAP kinase-interacting serine/threonine-protein kinase 2 (Homo sapiens) (UniProt Q9HBH9); conditions: at 1 µM
# MAP kinase-interacting serine/threonine-protein kinase 2 (Homo sapiens), sequence (Q9HBH9 whole entry, looked up): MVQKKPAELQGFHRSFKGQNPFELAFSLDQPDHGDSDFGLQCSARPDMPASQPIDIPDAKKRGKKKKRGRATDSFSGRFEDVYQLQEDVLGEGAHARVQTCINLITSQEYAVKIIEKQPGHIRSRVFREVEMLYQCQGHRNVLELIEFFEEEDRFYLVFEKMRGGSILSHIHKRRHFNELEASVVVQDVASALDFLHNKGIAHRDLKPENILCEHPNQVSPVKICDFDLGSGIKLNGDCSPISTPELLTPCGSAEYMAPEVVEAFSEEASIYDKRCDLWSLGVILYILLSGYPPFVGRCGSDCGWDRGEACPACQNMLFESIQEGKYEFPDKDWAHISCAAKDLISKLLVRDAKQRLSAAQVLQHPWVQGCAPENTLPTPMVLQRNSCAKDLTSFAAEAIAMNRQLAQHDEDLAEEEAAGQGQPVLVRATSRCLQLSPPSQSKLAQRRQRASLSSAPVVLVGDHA
# [10] = biological target: MAP kinase-interacting serine/threonine-protein kinase 2 (Homo sapiens) (UniProt Q9HBH9); conditions: at 10 µM
SMILES,residual activity [1],residual activity [2],residual activity [3],residual activity [4],residual activity [5],residual activity [6],residual activity [7],residual activity [8],residual activity [9],residual activity [10]
O=C1NC(=O)/C(=C/c2ccc3c(c2)OC(F)(F)O3)S1,106%,102%,60%,70%,110%,95%,87%,78%,109%,96%
O=C(O)c1ccc2c3c1cccc3c(=O)n1c3ccccc3nc21,103%,81%,97%,67%,80%,28%,130%,73%,67%,23%
COc1ccc(C(=O)Nc2sc3c(c2C(N)=O)CCCC3)cc1OC,105%,91%,68%,65%,107%,86%,120%,110%,99%,82%
Oc1ccc(Nc2nc(-c3ccc(Cl)cc3)cs2)cc1,101%,76%,94%,102%,100%,90%,138%,110%,96%,80%
Cc1cc2ncc(-c3ccccc3)nc2cc1C,88%,95%,65%,83%,107%,90%,87%,134%,,
CO[C@@H]1[C@H](N(C)C(=O)c2ccccc2)C[C@H]2O[C@]1(C)n1c3ccccc3c3c4c(c5c6ccccc6n2c5c31)C(=O)NC4,3%,0%,17%,7%,8%,6%,35%,40%,44%,27%
Cc1nc2cc3nc(-c4cccs4)cnc3cc2n1C,107%,87%,90%,96%,103%,41%,128%,91%,84%,37%
CO[C@H]1C[C@@H]2CC[C@@H](C)[C@@](O)(O2)C(=O)C(=O)N2CCCC[C@H]2C(=O)O[C@H]([C@H](C)C[C@@H]2CC[C@@H](O)[C@H](OC)C2)CC(=O)[C@H](C)/C=C(\C)[C@@H](O)[C@@H](OC)C(=O)[C@H](C)C[C@H](C)/C=C/C=C/C=C/1C,94%,84%,64%,76%,101%,93%,95%,105%,105%,88%
C[C@@H](N)[C@H]1CC[C@H](C(=O)Nc2ccncc2)CC1,111%,105%,98%,92%,93%,101%,132%,131%,106%,77%
c1ccc(-c2n[nH]cc2-c2ccnc3ccccc23)nc1,88%,88%,66%,65%,98%,85%,108%,90%,109%,98%
CCC(=O)Nc1ccc2ncnc(Nc3cccc(Br)c3)c2c1,121%,91%,69%,69%,108%,86%,99%,100%,30%,9%
Cc1ccc(NC2=CC(=O)c3sc(C)nc3C2=O)cc1,109%,100%,78%,83%,98%,110%,91%,118%,98%,110%
Oc1n[nH]c2nnc(-c3c(-c4ccccc4)nn4ccccc34)cc12,96%,86%,72%,71%,98%,105%,104%,113%,107%,99%
CC(C)n1cnc2c(NCc3ccccc3)nc(NCCCO)nc21,111%,99%,77%,69%,98%,82%,101%,79%,90%,80%
O=C1Nc2ccccc2/C1=C1/Nc2ccccc2/C1=N\OCCC(O)CO (stereo not drawn),4%,1%,27%,3%,1%,-1%,45%,37%,66%,44%
O=C1NC(=O)c2c1c1c3ccccc3[nH]c1c1[nH]c3cc(Br)ccc3c21,89%,62%,92%,80%,87%,68%,120%,116%,48%,41%
COc1ccc(S(=O)(=O)N(CCO)c2ccccc2CN(C)C/C=C/c2ccc(Cl)cc2)cc1,99%,78%,78%,69%,93%,83%,113%,120%,106%,96%
